Laboratory results: PubChem BioAssay (Tox21)
Records with an inconclusive call do not appear. Calls of active or inactive are those of the source. The call rests on the fitted dose curve.

Each compound was assayed against Acetylcholinesterase (Homo sapiens) (UniProt P22303) (assay: Acetylcholinesterase (AChE) small molecule antagonists: colormetric cell-based qHTS assay (AID 1347395; further: nearly all actives have a fitted effect of over 30% in size)). Settings: SH-SY5Y cells AChE activity, colorimetric (Ellman); series mostly up to 115 µM; activity, negative = inhibition: at the top concentration.
Outline: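 Colorimetric read-out: DTNB detects thiocholine released when cellular AChE in SH-SY5Y cells hydrolyses acetylthiocholine. Cells attached overnight, received compound for 30 min at 37 C, then substrate mix for 90 min at 37 C.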
On the % scale 0 is the no-effect control and ±100 the full control effect; potency means the concentration at half of the fitted maximal effect.

Sequence of Acetylcholinesterase (Homo sapiens) (P22303 whole entry, looked up): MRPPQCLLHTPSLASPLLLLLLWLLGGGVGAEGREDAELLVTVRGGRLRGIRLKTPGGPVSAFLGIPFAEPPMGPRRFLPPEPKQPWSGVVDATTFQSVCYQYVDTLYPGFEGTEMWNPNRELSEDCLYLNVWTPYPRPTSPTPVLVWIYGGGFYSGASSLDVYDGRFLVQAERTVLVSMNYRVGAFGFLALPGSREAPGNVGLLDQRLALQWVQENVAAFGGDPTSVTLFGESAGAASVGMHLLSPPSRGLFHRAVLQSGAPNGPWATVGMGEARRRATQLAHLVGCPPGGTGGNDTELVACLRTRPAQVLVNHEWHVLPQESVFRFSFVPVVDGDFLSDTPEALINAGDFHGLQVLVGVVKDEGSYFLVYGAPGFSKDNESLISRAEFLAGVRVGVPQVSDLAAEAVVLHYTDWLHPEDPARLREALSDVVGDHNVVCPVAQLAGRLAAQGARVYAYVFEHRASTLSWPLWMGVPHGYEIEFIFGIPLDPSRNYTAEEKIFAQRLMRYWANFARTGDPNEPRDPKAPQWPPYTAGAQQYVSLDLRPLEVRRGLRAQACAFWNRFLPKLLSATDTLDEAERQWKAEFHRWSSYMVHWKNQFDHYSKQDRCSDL

Row | SMILES | activity, negative = inhibition | Potency
1 | CC(=O)OC[C@H]1O[C@@H](OC(C)=O)[C@H](OC(C)=O)[C@@H]1OC(C)=O | 1.79% [at 52.9 µM] (inactive) | 
2 | CC/C(=C(\c1ccc(O)cc1)c1ccc(OCCN(C)C)cc1)c1ccccc1 |  | 44.9 µM (active)
3 | CCOC(=O)[C@H](CCc1ccccc1)N[C@@H](C)C(=O)N1C(=O)N(C)C[C@H]1C(=O)O | 7.1% [at 52.9 µM] (inactive) | 
4 | CN(C)CCCN(C)C | 3.16% [at 10.5 µM] (inactive) | 
5 | Nc1cc(-c2ccncc2)c[nH]c1=O |  | inactive
6 | CCCCCCCCCCn1cc[n+](CCCCCCCCCC)c1C |  | 79.8 µM (active)
7 | Cc1ccc2oc(=O)ccc2c1 |  | inactive
8 | Nc1ccc(O)cc1 |  | inactive
9 | CCOC(=O)C(C#N)=C(c1ccccc1)c1ccccc1 |  | inactive
10 | Cc1cccc(C)c1NC(=O)CN1CCN(CCCC(c2ccc(F)cc2)c2ccc(F)cc2)CC1 | 0.552% [at 52.9 µM] (inactive) | 
11 | CN1C(=O)CC(C)(c2ccccc2)C1=O (stereo not drawn) | -0.489% [at 52.9 µM] (inactive) | 
12 | COC(=O)c1nc(Cl)c(Cl)nc1N | -2.33% [at 52.9 µM] (inactive) | 
13 | Cc1ccccc1OCC1CO1 (stereo not drawn) | 4.24% (inactive) | 
14 | c1ccc(CNCCNCc2ccccc2)cc1 | 0.482% [at 52.9 µM] (inactive) | 
15 | CCCCOC(=O)c1ccc(O)cc1 |  | inactive
16 | CCCOC(C)=O | 0.484% (inactive) | 
17 | O=c1[nH]nnc2ccccc12 |  | inactive
18 | Fc1ccc([C@@H]2CCNC[C@H]2COc2ccc3c(c2)OCO3)cc1 | -0.617% [at 52.9 µM] (inactive) | 
19 | Cc1ncc(CSSCc2cnc(C)c(O)c2CO)c(CO)c1O | 1.32% [at 52.9 µM] (inactive) | 
20 | CCc1ccccc1CC |  | inactive
21 | Cc1cccc2c1cc1ccc3cccc4ccc2c1c34 | -2.38% (inactive) | 
22 | NNc1nc(-c2ccc([N+](=O)[O-])cc2)cs1 | 1.63% (inactive) | 
23 | CCOC(=O)C1=C(C)NC(C)=C(C(=O)OC)C1c1cccc([N+](=O)[O-])c1 (stereo not drawn) | 0.673% [at 52.9 µM] (inactive) | 
